From PubChem
GIRK2 activator – Activators of human GIRK2-containing channels; HEK293 GIRK2/NPY4 cells, thallium flux fluorescence; 34,000 tested, under 10 active; activation (% efficacy), % for hits at 37.5 µM; P48051;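 active = primary screen hit, no activity in plain HEK293 cells, and in GIRK2-only cells above 5% efficacy rising with concentration; inactive = the rest, including fluorescent compounds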;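 note: efficacy is normalized control-subtracted fluorescence 15 s after thallium addition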
GluA2 TARP mod – modulators of AMPA receptor GluA2-stargazin complexes; AID 1259245; calls only at 30 µM; O88602+P19491; HEK293 GluA2+stargazin, membrane potential dye (FDSS), glutamate EC50; hits were called plate by plate, in both directions; 40,000 compounds, 3.5% hits;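 active = any of four per-well response measures lying three or more SD from its plate-wide compound average, in either direction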
Large screens that a line does not name were inactive. The sample as a whole holds a higher share of hits than the screen did.

Cc1ccnc(NC(=O)Cc2cc(-c3ccccc3F)on2)c1	GluA2 TARP mod active
COc1ccc(F)cc1S(=O)(=O)N1CCCCCC1	none (no result: GIRK2 activator)
COc1ccc(-c2csc(-n3nc(C)cc3NC(=O)C34CC5CC(CC(C5)C3)C4)n2)cc1OC	none (no result: GIRK2 activator)
COc1ccc(CC(=O)Nn2cnc3c(cnn3-c3ccc(C)cc3)c2=O)cc1OC	none
O=C(c1ccccc1F)N1CCC(Cn2cccn2)CC1	none
COc1cc(C(C)=O)ccc1OCC(=O)Nc1c(C)nc2sccn2c1=O	none
c1ccn2cc(CSc3cc(N4CCOCC4)ncn3)nc2c1	GluA2 TARP mod active
Cn1nnc2c(SCC(=O)NCc3ccco3)ncnc21	none
CCOc1cccc2sc(N(Cc3ccncc3)C(=O)c3ccc(S(=O)(=O)N(C)C)cc3)nc12	none (no result: GluA2 TARP mod)
O=C(NCc1ccc2c(c1)OCO2)C(=O)NCC1CCN(C(=O)c2ccncc2)CC1	GluA2 TARP mod active
CSc1ccc(CC(=O)Nc2nnc(-c3cccs3)o2)cc1	none (no result: GIRK2 activator)
CN(C)C(CNC(=O)C1CCCCC1)c1cccs1 (centres undefined)	none
O=C(/C=C/c1cccs1)NCC1CCN(C(=O)c2cc3ccccc3o2)CC1	GluA2 TARP mod active
CCOc1ccccc1NC(=O)Cn1cc(OC)c(=O)cc1CSc1ccccc1	none (no result: GIRK2 activator)
OC(COc1ccc(-c2ccccc2)cc1)CN1CCN(c2ccccn2)CC1 (centres undefined)	none (no result: GIRK2 activator)
COc1ccc(CCC(=O)Nc2cccc(-n3c(C)nc4ccccc4c3=O)c2)cc1	GluA2 TARP mod active (no result: GIRK2 activator)
O=C(NNC(=O)C1CCCC1)c1ccc(=O)n(Cc2ccccc2)c1	none
COc1ccc2sc(N(CCN3CCOCC3)C(=O)c3ccc([N+](=O)[O-])o3)nc2c1	none (no result: GIRK2 activator)
Cc1ccc(CNC(=O)C(=O)Nc2ccc(N3CCCC3=O)c(C)c2)cc1	none
Cc1ccc(C(CNC(=O)C(=O)Nc2cccc(C(F)(F)F)c2)N2CCOCC2)cc1 (centres undefined)	none
CSc1ccccc1C(=O)NCc1n[nH]c(=O)c2ccccc12	none
Cc1nnc(CNC(=O)C(=O)NCc2cccs2)o1	none (no result: GluA2 TARP mod)
O=C(NC1CCCCC1)N1CCN(c2ccc3nncn3n2)CC1	none
CC(C)Cn1c(-c2ccc([N+](=O)[O-])cc2)nc2c(c(=O)c3ccccc3n2C)c1=O	GluA2 TARP mod active (no result: GIRK2 activator)
COc1nn(C)cc1C(=O)NCc1n[nH]c(=O)c2ccccc12	GluA2 TARP mod active
COCCn1c(C2CC(=O)N(CC3CC3)C2)nc2ccccc21 (centres undefined)	none (no result: GIRK2 activator)
COc1ccc(OCC(O)Cn2c(N3CCN(C)CC3)nc3c2c(=O)n(C)c(=O)n3C)cc1 (centres undefined)	GluA2 TARP mod active (no result: GIRK2 activator)
COC(=O)N1CCC(CNC(=O)C2CC2)CC1	none
O=C(Cc1ccc(F)cc1)Nc1ccc(CC(=O)NC2CC2)cc1	none
COc1ccc(S(=O)(=O)N2CCCOC2CNC(=O)C(=O)NC2CC2)cc1C (centres undefined)	none (no result: GIRK2 activator)
CC(=O)N1CCN(c2ccnc3c2c(=O)n(CC(=O)Nc2cccc(Cl)c2)c(=O)n3C)CC1	none (no result: GIRK2 activator)
Cc1cccc(Nc2ccc(N3CCN(C(=O)Cc4cccs4)CC3)nn2)n1	GluA2 TARP mod active
O=c1[nH]c2c(s1)C1c3ccccc3OC3CCCC(S2)C31 (centres undefined)	GluA2 TARP mod active (no result: GIRK2 activator)
CC(C)(Oc1ccc(Cl)cc1)C(=O)Nc1ccc(CC(=O)N2CCC(O)CC2)cc1	none (no result: GluA2 TARP mod)
CCOc1cn(-c2ccc(F)cc2)nc1C(=O)NC1CCCCC1C (centres undefined)	GluA2 TARP mod active
C=CCN1CC(c2nc3ccccc3n2C(C)c2ccccc2)CC1=O (centres undefined)	GluA2 TARP mod active (no result: GIRK2 activator)
O=S(=O)(c1ccc(Oc2ccccc2Cl)cc1)N1CCCC1	GluA2 TARP mod active (no result: GIRK2 activator)
CC(C)OC(=O)C1(C(=O)OC(C)C)CC2(COC(c3ccccc3)OC2)C1	GluA2 TARP mod active
COc1ccc(/C=C/c2nc3ccccc3s2)cc1S(=O)(=O)N1CCCCC1	GluA2 TARP mod active (no result: GIRK2 activator)
CCc1ccccc1NC(=O)COc1ccccc1CC	none
Cc1cc([N+](=O)[O-])ccc1NC(=O)c1ccc(=O)n(Cc2cccc(C(F)(F)F)c2)c1	GluA2 TARP mod active
CCn1nc(C(=O)Nc2nc3c(C(C)C)cccc3s2)cc1C	none (no result: GluA2 TARP mod)
NC(=O)c1ccc(NC(=O)COc2ncccn2)cc1	none
